Inconclusive results are not listed. The source made the active and inactive calls. The calls were made as follows, unless noted: active = hit-call score of the fitted dose curve at least 0.9, where 1 is the maximum; inactive = score below 0.9.
Legend:
[1] = biological target: Retinoic acid receptor RXR-alpha (Homo sapiens) (UniProt P19793); experiment: ATG_RXRa_TRANS: Attagene TRANS-FACTORIAL HepG2 Assay for human Retinoid X Receptor alpha (RXRa) (AID 2283012; active = hit-call score of the fitted dose curve at least 0.9, where 1 is the maximum)
Summary of the method: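 TRANS format reporting activity of exogenous RXRa-Gal4 chimera in transiently transfected HepG2, 24 h exposure. Reporter transcripts quantified by RT-PCR with capillary electrophoresis, with gain of signal scored relative to DMSO.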

[2] = biological target: human Retinoid X Receptor beta (RXRb), RXRB (gene 6257) (UniProt P28702); experiment: ATG_RXRb_TRANS: Attagene TRANS-FACTORIAL HepG2 Assay for human Retinoid X Receptor beta (RXRb) (AID 2283013; active = hit-call score of the fitted dose curve at least 0.9, where 1 is the maximum)
Summary of the method: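 Readout is reporter transcript induction after 24 h dosing. It is measured by RT-PCR of total RNA followed by fluorescent capillary electrophoresis. HepG2 liver cells carry transfected multiple reporter units driven by an exogenous RXRb-Gal4 fusion; activity is relative to DMSO.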

[3] = biological target: human Thyroid Receptor alpha (THRa1), THRA (gene 7067) (UniProt P10827); experiment: ATG_THRa1_TRANS: Attagene TRANS-FACTORIAL HepG2 Assay for human Thyroid Receptor alpha (THRa1) (AID 2283014; active = hit-call score of the fitted dose curve at least 0.9, where 1 is the maximum)
Summary of the method: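 HepG2 cells transiently transfected with chimeric NR-Gal4 and GAL4-UAS reporter units, dosed 24 h. Reporter mRNA quantified by RT-PCR, fluorescent labeling, HpaI digestion and capillary electrophoresis; gain-of-signal fit versus DMSO.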

[4] = read-out: E-selectin (Homo sapiens) (UniProt P16581); experiment: BSK_3C_Eselectin: BioMAP Diversity Plus: 3C Assay for Eselectin Biomarker Activity (AID 2283015); conditions: primary human endothelial cells (HUVEC); actives raise or lower the signal
Summary of the method: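 Primary human umbilical vein endothelial cells (3C system), read 24 h after compound addition; E-selectin measured by ELISA. Bidirectional curve fitting against DMSO baseline; cytotoxicity by parallel SRB total-protein staining.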

[5] = read-out: Interleukin-1 alpha (IL1a), IL1A (gene 3552); experiment: BSK_BE3C_IL1a: BioMAP Diversity Plus: BE3C Assay for Interleukin-1 alpha (IL1a) Biomarker Activity (AID 2283016); conditions: primary human bronchial epithelial cells; actives raise or lower the signal
Summary of the method: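 IL-1a measured by ELISA after 24 h treatment of human primary bronchial epithelial cells, with gain or loss of signal fitted versus DMSO. Parallel cultures stained with SRB gauge overt cytotoxicity.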

[6] = read-out: Monocyte Chemoattractant Protein-1 (MCP1), CCL2 (gene 6347); experiment: BSK_3C_MCP1: BioMAP Diversity Plus: 3C Assay for Monocyte Chemoattractant Protein-1 (MCP1) Biomarker Activity (AID 2283017); conditions: primary human endothelial cells (HUVEC); actives raise or lower the signal
Summary of the method: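 Human umbilical vein endothelial cells (3C system) exposed to chemicals for 24 h; MCP-1 quantified by ELISA against the DMSO baseline with bidirectional fitting, and parallel SRB staining used to assess cytotoxicity.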

[7] = read-out: Monocyte Chemoattractant Protein-1 (MCP1), CCL2 (gene 6347); experiment: BSK_4H_MCP1: BioMAP Diversity Plus: 4H Assay for Monocyte Chemoattractant Protein-1 (MCP1) Biomarker Activity (AID 2283018); conditions: primary human endothelial cells (HUVEC); actives raise or lower the signal
Summary of the method: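 ELISA of MCP-1 (CCL2) 24 h after chemical dosing of HUVEC in the BioMAP 4H system. Gain or loss versus DMSO fitted; parallel SRB staining (560 nm) tracked overt cytotoxicity.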

[8] = read-out: Human Leukocyte Antigen - DR isotype (HLADR), HLA-DRA (gene 3122); experiment: BSK_3C_HLADR: BioMAP Diversity Plus: 3C Assay for Human Leukocyte Antigen - DR isotype (HLADR) Biomarker Activity (AID 2283019); conditions: primary human endothelial cells (HUVEC); actives raise or lower the signal
Summary of the method: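 HUVEC monoculture, HLA-DR measured by ELISA 24 h after chemical dosing. Fitted bidirectionally against DMSO baseline; parallel SRB staining assessed cytotoxicity, with 3C proliferation read by SRB at 48 h.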

[9] = read-out: Interleukin-8 (IL8), CXCL8 (gene 3576); experiment: BSK_3C_IL8: BioMAP Diversity Plus: 3C Assay for Interleukin-8 (IL8) Biomarker Activity (AID 2283020); conditions: primary human endothelial cells (HUVEC); actives raise or lower the signal
Summary of the method: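 IL-8 was measured by ELISA in HUVEC cultures 24 h after chemical dosing, with gain or loss of signal fitted relative to DMSO. Parallel SRB total-protein staining tracked overt cytotoxicity.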

[10] = read-out: Monokine induced gamma interferon (MIG), CXCL9 (gene 4283); experiment: BSK_3C_MIG: BioMAP Diversity Plus: 3C Assay for Monokine induced gamma interferon (MIG) Biomarker Activity (AID 2283021); conditions: primary human endothelial cells (HUVEC); actives raise or lower the signal;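 as to AC50: MIG protein level measured by immunoassay in the treated endothelial cultures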
Summary of the method: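 ELISA measurement of MIG in human umbilical vein endothelial cells 24 h after treatment. Cytotoxicity tracked by SRB staining in parallel cultures; gain or loss of signal fitted relative to DMSO.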

Measured: AC50

Sequence of Retinoic acid receptor RXR-alpha (Homo sapiens) (P19793 whole entry, looked up, the tested form may be a part): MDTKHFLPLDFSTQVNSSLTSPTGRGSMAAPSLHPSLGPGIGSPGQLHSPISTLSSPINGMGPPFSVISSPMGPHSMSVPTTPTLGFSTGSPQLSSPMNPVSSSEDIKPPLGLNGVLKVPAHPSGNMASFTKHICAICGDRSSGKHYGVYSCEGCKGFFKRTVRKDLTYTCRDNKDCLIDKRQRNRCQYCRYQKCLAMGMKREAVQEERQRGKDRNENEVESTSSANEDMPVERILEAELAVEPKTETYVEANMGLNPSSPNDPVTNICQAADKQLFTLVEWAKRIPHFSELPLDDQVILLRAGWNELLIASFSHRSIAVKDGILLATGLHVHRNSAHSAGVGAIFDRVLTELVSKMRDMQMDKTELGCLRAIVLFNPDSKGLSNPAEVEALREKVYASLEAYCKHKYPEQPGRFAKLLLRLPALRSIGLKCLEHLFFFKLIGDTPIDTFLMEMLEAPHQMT
Sequence of human Retinoid X Receptor beta (RXRb), RXRB (gene 6257) (P28702 whole entry, looked up, the tested form may be a part): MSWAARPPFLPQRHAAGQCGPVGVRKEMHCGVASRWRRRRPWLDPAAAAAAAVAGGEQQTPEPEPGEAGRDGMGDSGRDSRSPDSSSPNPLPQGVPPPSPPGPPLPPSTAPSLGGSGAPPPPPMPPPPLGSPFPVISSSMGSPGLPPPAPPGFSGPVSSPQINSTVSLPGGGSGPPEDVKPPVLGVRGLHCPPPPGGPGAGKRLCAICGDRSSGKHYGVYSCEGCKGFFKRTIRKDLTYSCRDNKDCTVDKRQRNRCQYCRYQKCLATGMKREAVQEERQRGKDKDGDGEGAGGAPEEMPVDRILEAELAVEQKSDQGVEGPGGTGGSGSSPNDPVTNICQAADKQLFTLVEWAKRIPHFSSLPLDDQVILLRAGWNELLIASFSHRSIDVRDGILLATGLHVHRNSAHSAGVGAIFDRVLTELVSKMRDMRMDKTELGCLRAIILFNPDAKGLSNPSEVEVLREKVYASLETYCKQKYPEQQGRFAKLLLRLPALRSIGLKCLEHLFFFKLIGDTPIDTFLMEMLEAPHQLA
Sequence of E-selectin (Homo sapiens) (P16581 whole entry, looked up): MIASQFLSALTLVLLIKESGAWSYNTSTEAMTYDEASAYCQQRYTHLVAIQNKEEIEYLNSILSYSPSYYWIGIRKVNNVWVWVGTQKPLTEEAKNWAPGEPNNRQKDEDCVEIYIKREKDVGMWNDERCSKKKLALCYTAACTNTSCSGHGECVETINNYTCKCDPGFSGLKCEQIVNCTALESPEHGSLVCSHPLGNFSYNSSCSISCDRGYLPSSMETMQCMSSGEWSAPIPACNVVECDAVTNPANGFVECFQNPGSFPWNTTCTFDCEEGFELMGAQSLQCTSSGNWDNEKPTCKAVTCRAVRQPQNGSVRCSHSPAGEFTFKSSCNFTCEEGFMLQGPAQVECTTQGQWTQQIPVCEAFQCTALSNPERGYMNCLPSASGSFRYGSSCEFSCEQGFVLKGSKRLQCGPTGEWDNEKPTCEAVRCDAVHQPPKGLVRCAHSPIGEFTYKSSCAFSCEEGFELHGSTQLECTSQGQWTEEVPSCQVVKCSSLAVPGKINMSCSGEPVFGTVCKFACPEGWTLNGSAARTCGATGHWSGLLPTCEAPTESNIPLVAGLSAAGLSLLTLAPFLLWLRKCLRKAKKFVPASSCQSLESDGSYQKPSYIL
Sequence of human Thyroid Receptor alpha (THRa1), THRA (gene 7067) (P10827 whole entry, looked up, the tested form may be a part): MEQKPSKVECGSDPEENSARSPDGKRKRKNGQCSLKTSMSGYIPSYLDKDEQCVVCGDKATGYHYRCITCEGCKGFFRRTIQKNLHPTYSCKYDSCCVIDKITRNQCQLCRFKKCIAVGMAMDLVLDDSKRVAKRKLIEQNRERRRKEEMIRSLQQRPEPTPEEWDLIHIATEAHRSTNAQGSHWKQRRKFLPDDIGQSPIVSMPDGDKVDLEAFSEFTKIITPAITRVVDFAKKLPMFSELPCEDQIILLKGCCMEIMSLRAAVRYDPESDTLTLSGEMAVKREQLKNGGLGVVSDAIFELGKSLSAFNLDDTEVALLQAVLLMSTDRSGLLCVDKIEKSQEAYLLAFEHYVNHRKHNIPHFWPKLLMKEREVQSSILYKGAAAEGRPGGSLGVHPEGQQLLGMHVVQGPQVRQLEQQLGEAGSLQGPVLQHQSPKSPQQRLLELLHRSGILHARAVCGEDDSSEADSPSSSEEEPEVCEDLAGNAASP

Cc1ccc(N(C)C)cc1
inactive: all assays above

CC(=O)OC/C=C(\C)CCC=C(C)C
not listed: [3]
inactive: all other assays above

Nc1nc(N)c2nc(CNc3ccc(C(=O)N[C@@H](CCC(=O)O)C(=O)O)cc3)cnc2n1
inactive: all assays above

CCCCCCOCCO
inactive: all assays above

FC(F)(F)C(F)(F)C(F)(F)C(F)(F)C(F)(F)C(F)(F)CCI
not listed: [3]
inactive: all other assays above

C=CCOC(=O)c1ccccc1C(=O)OCC=C
not listed: [3]
inactive: all other assays above

CCCCC(CC)COC(=O)CC(C(=O)OCC(CC)CCCC)S(=O)(=O)O (centres undefined)
inactive: [1] | [2]
active: [4] 38.1 µM | [5] 11.6 µM | [6] 31.4 µM | [7] 29.3 µM | [8] 37.9 µM | [9] 30.6 µM | [10] 38 µM

COc1cccc2c1C(=O)c1c(O)c3c(c(O)c1C2=O)C[C@@](O)(C(=O)CO)C[C@@H]3O[C@H]1C[C@H](N)[C@H](O)[C@H](C)O1
inactive: [1]
active: [2] 0.0616 µM | [3] 32.9 µM

CC(=O)C(C)=CC1C(C)=CCCC1(C)C (centres undefined)
active: [2] 27.9 µM
not listed: [3]
inactive: all other assays above

C1CCC(SSC2CCCCC2)CC1
active: [8] 20 µM
inactive: all other assays above

CC1(C)NC(=O)NC1=O
inactive: all assays above

CCOc1ccc2c(c1)C(C)=CC(C)(C)N2
active: [1] 100 µM | [2] 6.69 µM | [3] 100 µM
inactive: all other assays above

CC(CO)OC(C)CO (centres undefined) (tested in a mixture with another compound)
active: [2] 13.8 µM
not listed: [3]
inactive: all other assays above

O=c1[nH]cc(F)c(=O)[nH]1
not listed: [3]
inactive: all other assays above

CNCc1cc(F)ccc1Oc1ccc(Cl)c(Cl)c1
active: [4] 4.88 µM | [6] 20 µM | [7] 11.6 µM | [8] 32.4 µM | [9] 20 µM
inactive: [1] | [2] | [3] | [5] | [10]

C=CCc1ccc(O)c(OC)c1
active: [2] 63.2 µM
not listed: [3]
inactive: all other assays above

COc1cc(/C=C/C(=O)CC(=O)/C=C/c2ccc(O)c(OC)c2)ccc1O
inactive: [1]

Cc1cc(NC(=O)C(=O)O)cc(C)c1Oc1ccc(O)c2c1CCC2
active: [3] 0.00869 µM
inactive: all other assays above

Cc1ccc(C(C)C)c(O)c1
active: [2] 40.6 µM
inactive: all other assays above

O=C(O)CCCCC(=O)O
not listed: [3]
inactive: all other assays above

O=c1c(O)c(-c2ccc(O)c(O)c2)oc2cc(O)cc(O)c12
inactive: [1] | [2] | [3] | [10]
active: [4] 34.7 µM | [5] 15.8 µM | [6] 15 µM | [7] 20 µM | [9] 14.5 µM

Source: PubChem BioAssay (EPA / NIEHS)
